Most compounds without a hit are left out; they make up all but 2.4% or so of the library.
POLI inh: qHTS for Inhibitors of Polymerase Iota; Potency, µM (doses to about 115 µM), actives largely listed as inhibitors; DNA polymerase iota (Homo sapiens), Q9UNA4; 390,000 compounds, 1% hits; Pol iota fluorescent replication assay, 10 min
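Fluorescent replication assay read twice, at 0 min and 10 min after adding 50 nM (final) substrate. Enzyme (10 nM) and compounds were first incubated 15 min at room temperature; enzyme-free buffer wells were negative controls.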
POLB inh: qHTS Assay for Inhibitors of DNA Polymerase Beta; P06746; Pol beta primer extension/strand displacement, fluorescence kinetic; Potency, µM (doses to about 114 µM), usual class: inhibitors; 340,000 compounds, 1.3% hits; AID 485314, 2010
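Preincubation: enzyme (10 nM) with compound, 15 min, RT. Reaction: substrate added to 50 nM final. Reads: 0 and 10 min. Analysis: normalized, Hill fit.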
POLK inh: qHTS for Inhibitors of Polymerase Kappa; DNA polymerase kappa (Homo sapiens), Q9UBT6; purified Pol kappa, fluorescent DNA synthesis assay, 10 min; Potency, µM (top dose mostly 107 µM), hits mostly inhibitors; 400,000 compounds, 0.53% hits; AID 588579, 2011
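Kinetic fluorescence screen: compound preincubated 15 min RT with 10 nM enzyme; 50 nM substrate (final) initiates; reads at 0/10 min.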
POLH inh: qHTS for Inhibitors of Polymerase Eta. recombinant Pol eta, fluorescent DNA replication assay. Potency, µM (doses to about 114 µM), actives largely listed as inhibitors. DNA polymerase eta (Homo sapiens), Q9Y253. 390,000 compounds, 1.2% hits
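Pol eta at 10 nM preincubated with compounds 15 min at room temperature; reaction started with fluorescent substrate (50 nM final) and read kinetically at 0 and 10 min.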
FEN1 inh: qHTS Assay for the Inhibitors of Human Flap endonuclease 1 (FEN1); Recombinant FEN1 flap cleavage, fluorescence, 15 min; 390,000 compounds, 0.35% hits; P39748; Potency, µM (highest dose often 114 µM), most hits filed as inhibitors; note: nearly all actives have a fitted effect of over 65% in size
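In this screen, 50 nM flap DNA substrate was added to 10 nM FEN1 pretreated with compound for 15 min at room temperature; cleavage was followed with reads at 0 and 15 min, and Hill fitting gave concentration–response parameters.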
TDP1 inh: qHTS Assay for Inhibitors of Tyrosyl-DNA Phosphodiesterase (TDP1). Tyrosyl-DNA phosphodiesterase 1 (Homo sapiens), Q9NUW8. recombinant TDP1, AlphaScreen DNA substrate cleavage. Potency, µM (series often up to 130 µM), most hits filed as inhibitors. 350,000 compounds, 0.28% hits; note: nearly all actives have a fitted effect of over 40% in size
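Steps: enzyme plus compound, 15 min RT; add biotin/phosphotyrosine-FITC oligonucleotide (15 nM final), react 5 min; add donor/acceptor beads (10 ug/ml final), 10 min; read AlphaScreen. Tdp1 at 1 nM final.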
A number is an active result; 0 = inactive; ? = inconclusive; - = no result given; [ ] = dose if it differs, or a comment. Calls come from the whole dose curve; as a rule, active = well fitted curve in the direction sought with a large enough effect; inconclusive = small, poorly fitted or top-dose-only effect, or another doubt; inactive = no such curve, though single readings can be large; an effect the other way counts as inactive or inconclusive.

SMILES	POLI inh	POLB inh	POLK inh	POLH inh	FEN1 inh	TDP1 inh
Cc1cc(/C=C2/C(=N)N3C(c4ccccc4)=CSC3=NC2=O)c(C)n1-c1ccc(Cl)cc1	0	-	0	0	0	-
CCN1C(=O)[C@H]2[C@H]3[C@H](O)[C@H](O)C/C(=N/OCC(C)C)[C@H]3CC[C@@H]2C1=O	-	-	-	-	-	0[21 µM]
Clc1cccc[n+]1CCCCCC[n+]1ccccc1Cl	0	-	0	-	0	-
O=C(N/N=C/c1ccc(Cl)cc1Cl)c1ccc2nc[nH]c2c1	0	16µM	0	0	0	0
Cc1ccc2c(Cl)cc(Cl)c(OCC(=O)NCc3ccco3)c2n1	-	13µM	-	-	-	-
CCn1c(=O)cc(SCC(=O)NCc2cccc(Cl)c2)c2ccccc21	?	0	0	0	0	0
Cc1cc(C(F)(F)F)n2[nH]c(=O)c(N=Nc3ccccc3)c2n1	39.8µM	0	?	0	0	0
CC1OC(OCC2OC(Oc3c(-c4ccc(O)c(O)c4)oc4cc(O)cc(O)c4c3=O)C(O)C(O)C2O)C(O)C(O)C1O (stereo not given)	-	-	6.3µM	-	-	0
COc1cccc(-n2c(-c3ccco3)nc3c(cnn3-c3ccccc3C)c2=O)c1	0	0	0	0	0	0
COc1ccc2c(c1)C/C(=C\c1ccc(N(C)C)cc1)C2=O	0	-	0	-	0	-
CC1Cc2cc(/C=C3/SC(=S)NC3=O)ccc2O1 (stereo not given)	0	0	0	0	0	-
Cc1ccc(SCc2ccc(C(=O)NCc3ccncc3)cc2)cc1	28µM	?	0	?	0	0
Cc1cnc(CNc2ncncc2-c2ccccc2CN(C)C)cn1	-	-	0	-	-	28µM
O=C(N/N=C/c1ccncc1)c1cc(-c2ccc(Br)s2)[nH]n1	?	22µM	0	79µM	0	0
COc1[nH]c(/N=C/c2ccco2)c(C#N)c1C#N	71µM	-	0	-	?	0
CCC(=O)Nc1ccc(NC(=S)NC(=O)/C=C/c2ccco2)cc1	?	0	0	?	0	-
COC1=C(Nc2ccc(O)cc2)C(=O)c2ccccc2C1=O	25µM	?	0	0	0	0
Cn1c(=O)c2c(-c3ccc(Cl)cc3)ccnc2n(C)c1=O	0	0	0	0	0	0
COc1ccccc1CNc1ccc(-c2nc(-c3cccc(C)c3)no2)cc1[N+](=O)[O-]	0	0	0	0	0	0
CN(CC(=O)Nc1cccc(F)c1)C(=O)c1ccc(OCc2cn3ccccc3n2)cc1	45µM	-	0	0	0	0
CCCNC(=O)Cn1sc2nc(C)cc(C)c2c1=O	0	0	0	0	50.1µM	0
Cc1nn(Cc2noc(C(=O)NC3CCC(C)CC3)n2)c(C)c1Br (stereo not given)	0	0	0	0	0	0
Cc1sc2ncnc(SCC(=O)NC(=O)NCc3ccco3)c2c1C	?	11µM	?	89µM	0	45µM
COc1cccc(-c2nccc(NCc3cccnc3)n2)c1	-	-	0	-	-	-
NCCO	-	-	-	-	-	0
SMILES	POLI inh	POLB inh	POLK inh	POLH inh	FEN1 inh	TDP1 inh
CC(=O)c1ccc([N+](C)(C)C)cc1	0	-	0	-	0	-
CCC(C)[C@H](NC(=O)N1CC(=O)Nc2ccccc21)C(=O)N1CCC[C@H]1C(=O)O (stereo not given in full)	79.4µM	0	0	0	0	-
O=C(N/N=C/c1ccccn1)c1cc(-c2ccc(Cl)s2)[nH]n1	0	35µM	0	0	0	0[0.0935 µM]
Cc1cc2ccccn2c1C(=O)c1ccc(N/N=C/c2ccc(C(=O)O)cc2)c([N+](=O)[O-])c1	?	?	0	35µM	0	-
O=C(N/N=C/c1ccccn1)c1cc(-c2ccc(Br)s2)[nH]n1	0	10µM	0	0	0	-
CCOc1cc(/C=C2\COc3ccccc3C2=O)cc(Br)c1OCC(=O)N(C)C	17.8µM	0	0	?	0	0
